Experimental findings from PubChem BioAssay (NCI) are described below.

SMILES strings stand for the structures. The panel holds about 79,000 compounds, 15% with a hit somewhere; the sample as a whole holds those more often. A number with no mark means an inactive call. Activity calls are given as the source filed them. Rule as the data show it: active = growth inhibition above about 70%; inactive = the rest.

The nature of one test: NCI Yeast Anticancer Drug Screen. Data for the sgs1 strain (AID 173).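 Also: 0% = growth of vehicle-only control cultures.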 The conditions noted are these: S. cerevisiae sgs1 mutant, at 1.2 µM, hits give high values. A digest of the protocol: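 Vehicle-treated cultures served as reference for growth inhibition of a yeast strain altered in DNA damage repair or cell cycle control after compound exposure.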
`CNC(=O)OCc1c(COC(=O)NC)c(C)n(-c2ccc(Cl)c(Cl)c2)c1C`: the growth inhibition was 3%.
As for `COc1ccc2nc(N/N=C/c3sccc3C)cc(C)c2c1`, the growth inhibition was -30%.
As for `O=C(O)/C=C\C(=O)NNc1ccc(Br)cc1`, the growth inhibition was 4%.
With `S=c1[nH]nc(Cc2ccccc2)c(=S)[nH]1`, the growth inhibition is 2%.
With `COc1ccc2nc3cccc([N+](=O)[O-])c3c(NCCCO)c2c1`, the growth inhibition is 93% (active).
As to `CCN(CC)CCSc1c2ccccc2nc2cc(NCC(=O)Nc3ccccc3-c3ccccc3NC(=O)CNc3ccc4c(SCCN(CC)CC)c5ccccc5nc4c3)ccc12`, the growth inhibition was -14%.
Still for that read-out and setting: the result for `Cc1ccc(N(C=O)c2c([N+](=O)[O-])cc([N+](=O)[O-])c3c2=[N+]([O-])CN=3)cc1` reads 16%; that for `COc1ccc(C(=O)OCCc2ccccc2)cc1`, -15%.
Take `COc1ccc(C(=O)NCCN(C)C)c2nc3ccccc3cc12`: the growth inhibition is 15%.
On to `NCC(O)CSCc1ccc(Cl)cc1` (configuration not stated), for which the growth inhibition is -9%.
Still for that read-out and setting: the same measure for `CN(C)/N=N/c1nc[nH]c1C(N)=O`: -1%; for `O=c1[nH]c(=O)n(CCCO)cc1F`: -27%.
On to `COc1ccc(/C(=N/O)c2ccccc2C2=Nc3ccccc3C(NCc3ccccc3)O2)cc1C` (configuration not stated), for which the growth inhibition is -2%.
Same read-out and setting: the result for `CCCC(=O)OC(OC(=O)CCC)c1ccc([N+](=O)[O-])o1` reads -1%; that for `O=C(/C(=C/c1ccccc1)CBr)c1ccccc1`, 5%; that for `O=C(Cc1ccccc1F)NC1=C(Cl)C(=O)c2ccccc2C1=O`, 39%.
As to `Cc1cccc(N2CCN(C(=O)/C(=C/c3ccccc3)NC(=O)c3ccccc3)CC2)c1`, the growth inhibition is -2%.
`c1cc(Nc2ccc3c(c2)OCO3)c2cc(C3CCCCC3)ccc2n1`: the growth inhibition is -1%.
With `Cc1ccc2nc(N/N=C/c3ccc(C)s3)cc(C)c2c1`, the growth inhibition was -12%.
On to `COc1ccc2cc(CN3CCC(C4CCN(Cc5ccc6cc(OC)ccc6c5)CC4)CC3)ccc2c1`, for which the growth inhibition was 14%.
The same measure, in the same setting: the result for `CC(=O)O/N=C/c1c2ccccc2cc2ccccc12` reads -1%; that for `CC[C@@]1(OC(=O)CN(C)C)C(=O)OCc2c1cc1n(c2=O)Cc2cc3ccccc3nc2-1`, 6%.
Consider `CC1(C)CC(=O)C(C(CC(c2ccccc2)c2cc3c(cc2O)OCO3)C2=C(O)CC(C)(C)CC2=O)=C(O)C1` (configuration not stated), for which the growth inhibition was -1%.
On to `CCOC(=O)C1=C(C)NC(C)=C(C(=O)OCC)C1c1cccc([N+](=O)[O-])c1`, for which the growth inhibition was -18%.
As to `Cc1ccc2c(/C=C/c3ccc(N(C)C)cc3)ccnc2c1C`, the growth inhibition was -26%.
Still for that read-out and setting: the same measure for `O=C1C(Br)=CC(Br)(Br)C=C1Br`: 2%.

Staying with this test, now noted: S. cerevisiae sgs1 mutant, at 3.7 µM, hits give high values.
Consider `CNC(=O)OCc1c(COC(=O)NC)c(C)n(-c2ccc(Cl)c(Cl)c2)c1C`, for which the growth inhibition was -4%.
Still for that read-out and setting: the same measure for `COc1ccc2nc(N/N=C/c3sccc3C)cc(C)c2c1`: -45%.
As for `O=C(O)/C=C\C(=O)NNc1ccc(Br)cc1`, the growth inhibition is 66%.
Turning to `S=c1[nH]nc(Cc2ccccc2)c(=S)[nH]1`, the growth inhibition is 10%.
As to `COc1ccc2nc3cccc([N+](=O)[O-])c3c(NCCCO)c2c1`, the growth inhibition was 95% (active).
As for `CCN(CC)CCSc1c2ccccc2nc2cc(NCC(=O)Nc3ccccc3-c3ccccc3NC(=O)CNc3ccc4c(SCCN(CC)CC)c5ccccc5nc4c3)ccc12`, the growth inhibition is -18%.
Regarding `Cc1ccc(N(C=O)c2c([N+](=O)[O-])cc([N+](=O)[O-])c3c2=[N+]([O-])CN=3)cc1`, the growth inhibition is 21%.
Take `COc1ccc(C(=O)OCCc2ccccc2)cc1`: the growth inhibition is 7%.
Regarding `COc1ccc(C(=O)NCCN(C)C)c2nc3ccccc3cc12`, the growth inhibition was 16%.
Still for that read-out and setting: the same measure for `NCC(O)CSCc1ccc(Cl)cc1` (configuration not stated): 12%.
For `CN(C)/N=N/c1nc[nH]c1C(N)=O`, the growth inhibition was -2%.
On to `O=c1[nH]c(=O)n(CCCO)cc1F`, for which the growth inhibition was -16%.
Consider `COc1ccc(/C(=N/O)c2ccccc2C2=Nc3ccccc3C(NCc3ccccc3)O2)cc1C` (configuration not stated), for which the growth inhibition is -2%.
As to `CCCC(=O)OC(OC(=O)CCC)c1ccc([N+](=O)[O-])o1`, the growth inhibition is 1%.
In the case of `O=C(/C(=C/c1ccccc1)CBr)c1ccccc1`, the growth inhibition is 21%.
Still for that read-out and setting: the result for `O=C(Cc1ccccc1F)NC1=C(Cl)C(=O)c2ccccc2C1=O` reads 35%; that for `Cc1cccc(N2CCN(C(=O)/C(=C/c3ccccc3)NC(=O)c3ccccc3)CC2)c1`, 2%.
For `c1cc(Nc2ccc3c(c2)OCO3)c2cc(C3CCCCC3)ccc2n1`, the growth inhibition is -2%.
Still for that read-out and setting: the result for `Cc1ccc2nc(N/N=C/c3ccc(C)s3)cc(C)c2c1` reads -19%.
Consider `COc1ccc2cc(CN3CCC(C4CCN(Cc5ccc6cc(OC)ccc6c5)CC4)CC3)ccc2c1`, for which the growth inhibition is 8%.
With `CC(=O)O/N=C/c1c2ccccc2cc2ccccc12`, the growth inhibition was -1%.
With `CC[C@@]1(OC(=O)CN(C)C)C(=O)OCc2c1cc1n(c2=O)Cc2cc3ccccc3nc2-1`, the growth inhibition was 28%.
For the compound `CC1(C)CC(=O)C(C(CC(c2ccccc2)c2cc3c(cc2O)OCO3)C2=C(O)CC(C)(C)CC2=O)=C(O)C1` (configuration not stated), the growth inhibition was 10%.
Turning to `CCOC(=O)C1=C(C)NC(C)=C(C(=O)OCC)C1c1cccc([N+](=O)[O-])c1`, the growth inhibition was -14%.
In the case of `Cc1ccc2c(/C=C/c3ccc(N(C)C)cc3)ccnc2c1C`, the growth inhibition was -51%.
Take `O=C1C(Br)=CC(Br)(Br)C=C1Br`: the growth inhibition is 5%.
